The results in this text go back to PubChem BioAssay (NCATS).

Records with an inconclusive call do not appear. Entries that show only a call come without a potency. Activity calls are given as the source filed them. The call rests on the fitted dose curve; in most records, active means well fitted cell-killing curve with a large enough effect; inconclusive means small, poorly fitted or top-dose-only effect, or effect the other way; inactive means flat fitted curve, though single readings scatter.
Potency means the concentration at half of the fitted maximal effect.

The assay is described as follows: qHTS of pediatric cancer cell lines to identify multiple opportunities for drug repurposing: Confirmatory screen for Rh18 cells (AID 1347125). Further: nearly all actives have a fitted effect of over 55% in size. Particulars: Rh18 rhabdomyosarcoma cells, viability; series mostly up to 45.9 µM. An excerpt:
Drug repurposing or repositioning has been offered as a strategy for drug development in oncology programs. This approach has special potential for childhood cancers and other rare or orphan diseases, where the expected return on new drug development has been a disincentive to pharmaceuticals.
In this project we exploit the poly-pharmacology of drugs to discover new indications via phenotypic screening of a panel of 19 well-characterized cell lines derived from solid tumors seen in children and adolescents. The goal is to identify approved drugs with previously unrecognized anticancer properties that has the potential to reveal new mechanisms and biological processes involved in carcinogenesis or drug resistance. We employed a titration-based paradigm (quantitative high-throughput screening or qHTS), where all compounds were tested at multiple concentrations for their effect on cell viability. Concentration-response curves (CRCs) were derived directly from the primary screen, and both potency and efficacy values were used to identify compounds with robust bioactivity profiles. We screened the NIH Chemical Genomics Center (NCGC) Pharmaceutical Collection (NPC) and Mechanism Interrogation Plate (MIPE) small molecule collections of approved and investigational compounds against these cell lines; and measured metabolically active cells after 48 hours of compound treatment as a proxy for cell viability.
Assay Submitter: Nathalia J. Martinez, National Center for Advancing Translational Sciences, National Institutes of Health, Rockville, MD, USA; email: natalia.martinez@nih.gov
[1] Shen, M et al. Quantitative high-throughput phenotypic screening of pediatric cancer cell lines identifies multiple opportunities for drug repurposing. Oncotarget 2017 Dec 19;9(4):4758-4772. PMID 29435139.
The cells were obtained from University of North Carolina (UNC), Pediatric Preclinical Testing Program (PPT), and Coriell Institute (CI).
qHTS cell viability assay:
Cells were assayed in growth media at a density of 500-1,000 cells/well. Five microliters of cells were dispensed into 1,536-well, white, solid-bottom, TC-treated plates (Greiner Bio One) using a multidrop dispenser and incubated at 37 degrees C, 5% CO2, under a humidified atmosphere for 5 hours. Twenty-three nanoliters of compounds and controls (neutral control DMSO or positive control bortezomib at final concentration of 2.3 µM) were subsequently transferred by Kalypsys pintool. For primary screens, the MIPE collection was tested at 11-point dilutions (final concentrations range from 0.78 nM to 46 µM) and the NPC collection at 8-point dilutions (final concentrations range from 0.59 nM to 46 µM). Compounds tested in follow-up screens were assayed at 11-point dilutions. Cells were incubated for 48 hours, followed by addition of 3 µL of CellTiter-Glo (Promega). After a 15 min incubation at room temperature, samples were analyzed for luminescence intensity using a ViewLux High-throughput CCD imager equipped with clear filters.
Take `CN(C)CCN(Cc1ccsc1)c1ccccn1`: the Potency result was “inactive”.

As for `CCC1=C[C@@H]2CN(C1)Cc1c([nH]c3ccccc13)[C@@](C(=O)OC)(c1cc3c(cc1OC)N(C)[C@H]1[C@@](O)(C(=O)OC)[C@H](OC(C)=O)[C@]4(CC)C=CCN5CC[C@]31[C@@H]54)C2`, the Potency result is “inactive”.

As to `C[C@H]1C[C@H]2[C@@H]3CCC4=CC(=O)C=C[C@]4(C)[C@H]3C(=O)C[C@]2(C)[C@@]1(O)C(=O)CO`, the Potency is 3.29 µM (active). With `CCCC(=O)O[C@]1(C(=O)COC(=O)CC)CC[C@H]2[C@@H]3CCC4=CC(=O)CC[C@]4(C)[C@H]3[C@@H](O)C[C@@]21C`, the Potency result is “inactive”. With `CC(C)=CCC/C(C)=C/CC/C(C)=C/C(=O)OCC(=O)[C@@]1(O)CC[C@H]2[C@@H]3CCC4=CC(=O)C=C[C@]4(C)[C@H]3[C@@H](O)C[C@@]21C`, the Potency result was “inactive”.

`Cc1cc(OCCOCC[N+](C)(C)Cc2ccccc2)ccc1C(C)(C)CC(C)(C)C`: the Potency is 18.5 µM (active). As to `Cc1nc(N)nc(N)c1-c1ccc(Cl)c(Cl)c1`, the Potency result was “inactive”. For `CC(=O)O[C@@H]1C(=O)O[C@@H]2[C@H]1OC(=O)[C@@H]2OC(C)=O`, the Potency result was “inactive”. With `COc1cc(/C=C/C(N)=O)cc(OC)c1OC`, the Potency result was “inactive”. As to `CC(=O)OCC(=O)[C@@]1(O)[C@H](OC(C)=O)C[C@H]2[C@@H]3CCC4=CC(=O)C=C[C@]4(C)[C@@]3(F)[C@@H](O)C[C@@]21C`, the Potency entry was “inactive”. Regarding `O=[N+]([O-])c1ccc(O)c2ncccc12`, the Potency was 10.4 µM (active).

Regarding `Nc1c2ccccc2nc2ccccc12`, the Potency was 4.65 µM (active). As for `C[C@]12CCC(=O)C=C1CC[C@@H]1[C@@H]2[C@@H](O)C[C@@]2(C)[C@H]1CC[C@]2(O)C(=O)COC(=O)CCC(=O)O`, the Potency entry was “inactive”. `C[C@H]1C[C@@H]2[C@H]([C@@H](O)C[C@@]3(C)[C@H]2CC[C@]3(O)C(=O)CO)[C@@]2(C)C=CC(=O)C=C12`: the Potency entry is “inactive”. The result for `CCN(CC)CC(=O)OCC(=O)[C@@]1(O)CC[C@H]2[C@@H]3CCC4=CC(=O)CC[C@]4(C)[C@H]3[C@@H](O)C[C@@]21C` reads “inactive”. For `CC(C)(C)CC(=O)OCC(=O)[C@@]1(O)CC[C@H]2[C@@H]3CCC4=CC(=O)C=C[C@]4(C)[C@H]3[C@@H](O)C[C@@]21C`, the Potency entry is “inactive”. The result for `CCOC(=O)O[C@]1(C(=O)OCCl)CC[C@H]2[C@@H]3CCC4=CC(=O)C=C[C@]4(C)[C@H]3[C@@H](O)C[C@@]21C` reads “inactive”. For `CC[C@@]1(O)C(=O)OCc2c1cc1n(c2=O)Cc2c-1nc1ccccc1c2/C=N/OC(C)(C)C`, the Potency is 0.465 µM (active). `CCCC(=O)O[C@]1(C(=O)CCl)[C@@H](C)C[C@H]2[C@@H]3CCC4=CC(=O)C=C[C@]4(C)[C@@]3(F)C(=O)C[C@@]21C`: the Potency result was “inactive”. The entry for `CCCCC(CC)CNC(=O)CC(C)OC(=O)CCC(=O)O` (centres undefined) is “inactive”; for `CC(=O)[C@@]1(O)CC[C@H]2[C@@H]3C[C@H](C)C4=CC(=O)CC[C@]4(C)[C@H]3CC[C@@]21C` it is “inactive”; for `CCC1(c2cnc[nH]2)Cc2ccccc2C1` it is 16.5 µM (active).

`CCc1cc2cc(OC)c(OC)cc2c(Cc2ccccc2)n1`: the Potency result is “inactive”.

As to `N=C(N)c1ccc(OCCCOc2ccc(C(=N)N)cc2)cc1`, the Potency result is “inactive”. As to `CCCCC(=O)OCC(=O)[C@H]1[C@H](C)C[C@H]2[C@@H]3C[C@H](F)C4=CC(=O)C=C[C@]4(C)[C@@]3(F)[C@@H](O)C[C@@]21C`, the Potency was 20.8 µM (active).

Take `CCC(=O)O[C@]1(C(=O)COC)[C@@H](C)C[C@H]2[C@@H]3CCC4=CC(=O)C=C[C@]4(C)C3(F)[C@@H](O)C[C@@]21C` (some centres undefined): the Potency result was “inactive”. Take `CO[C@@H]1[C@@H](OC)[C@H](C)[C@@](O)(CC(=O)O)O[C@H]1[C@H](C)[C@H]1O[C@@]2(CC[C@@](C)([C@H]3CC[C@@](C)([C@@H]4O[C@@H]([C@H]5O[C@](C)(O)[C@H](C)C[C@@H]5C)C[C@@H]4OC4C[C@H](OC)[C@@H](OC)[C@H](C)O4)O3)O2)C[C@H](O)[C@H]1C` (some centres undefined): the Potency was 6.57 µM (active). The result for `CC(=O)OCC(=O)[C@@]1(O)CCC2C3CCC4=CC(=O)CC[C@]4(C)C3[C@@H](O)C[C@@]21C` (some centres undefined) reads “inactive”; that for `Cc1ccc(C(=O)Oc2ccc(C(O)CNC(C)(C)C)cc2OC(=O)c2ccc(C)cc2)cc1` (centres undefined), “inactive”.
